TR-FRET ratio data for 28 compounds are collected here from PubChem BioAssay AID1049 (The Scripps Research Institute Molecular Screening Center, 2008).

Hit rate of the full screen: of about 200,000 compounds, about 780 (0.39%) were called active. Cut-off read from the data, not from the text of the source: active = TR-FRET ratio above about 2000; inactive = the rest. Only a selection was taken, and actives are over-represented in it overall.

A short description of the assay: detection-format interference in TR-FRET ratio – biochemical, artefact control for PPARgamma SRC-2 agonist project, primary screen (AID 1049). The conditions noted are these: TR-FRET artefact counter-screen; at 8 µM; active compounds read high. For orientation: In TR-FRET formats the signal depends on donor and acceptor labels being close together.
Take `O=C(CSc1c2c(nc3ccc(Cl)cc13)CCCC2)NCc1ccco1`: the TR-FRET ratio is 2000 (active).

In the case of `COc1ccc(OCC(=O)Nc2nnc(-c3ccco3)s2)cc1`, the TR-FRET ratio is 2240 (active). For `COc1ccc(-c2csc(Cc3nc(O)cs3)n2)cc1` the value was 1650 (inactive). For `O=C(c1cc2sccc2n1Cc1ccc(F)cc1)N1CCc2ccccc21`, the TR-FRET ratio is 2950 (active).

Take `Cc1cc(=O)n2[nH]c(-c3sccc3-n3c(C)ccc3C)cc2n1`: the TR-FRET ratio was 1620 (inactive). The result for `Cn1c(=O)cc(SCC(=O)N2CCN(C(=O)c3ccco3)CC2)c2ccccc21` reads 2320 (active). For `Cc1ccc(CN2CCN(Cc3ccc(OCCO)cc3)CC2CCO)o1` (stereo not drawn) the value was 1600 (inactive); for `CCN(CCn1cccn1)Cc1cn[nH]c1-c1ccc(OC)cc1F`, 1510 (inactive); for `CCC(C)(C)NC(=O)/C=C/c1cc(OC)c(OC)c(S(=O)(=O)N2CCc3ccccc32)c1`, 1580 (inactive). For the compound `CCCn1c(N)c(C(=O)CSc2nc3ccccc3c(=O)n2-c2ccc(OC)cc2)c(=O)[nH]c1=O`, the TR-FRET ratio was 1480 (inactive).

`COc1ccc(-c2nnco2)cc1OC`: the TR-FRET ratio was 1520 (inactive). The result for `CN(C)/C=C(/C(=O)c1ccccc1)S(=O)(=O)c1ccc(Cl)cc1` reads 1390 (inactive); that for `O=C(CSCc1ccc(Cl)cc1)N1CCCCC1`, 1510 (inactive). The result for `COc1ccc(NC(=O)CN2C(=O)CSC2=O)cc1` reads 1580 (inactive); that for `C/C(CC(=O)NC(C)(C)C)=N\NC(=O)c1ccco1`, 1540 (inactive); that for `Cc1cccc(N2CCN(C(=O)c3cccc(S(=O)(=O)N4CCc5ccccc5C4)c3)CC2C)c1` (stereo not drawn), 1420 (inactive). For `O=C(c1ccc2ccccc2n1)N1CCN(c2ccccc2Cl)CC1` the value was 1700 (inactive).

As to `CCN(CC)CCCNC(=O)CCc1ccccc1`, the TR-FRET ratio was 1550 (inactive). Regarding `CSc1ncccc1C(=O)OCc1ccc(Br)cc1`, the TR-FRET ratio is 1680 (inactive).

Turning to `CCCCCC(O)c1cccc(OCc2ccc3ccccc3n2)c1` (stereo not drawn), the TR-FRET ratio was 1460 (inactive). The result for `Cc1ccc(-n2[nH]c(C)c(/C=N/N3C(=O)c4cccc5cccc(c45)C3=O)c2=O)cc1` reads 1510 (inactive); that for `O=C(CSCc1ccccc1)N1CCc2ccccc21`, 1410 (inactive); that for `COc1cc(OC)cc(C(=O)Nc2ccc(-c3nc4ccccc4o3)c(O)c2)c1`, 2300 (active).

On to `O=C1NC(c2ccccc2)=NC1(Nc1ccccn1)C(F)(F)F` (stereo not drawn), for which the TR-FRET ratio was 1690 (inactive). `Cc1ccc(S(=O)(=O)Nc2nc3ccccc3s2)cc1[N+](=O)[O-]`: the TR-FRET ratio was 1360 (inactive).

Take `Cc1nc2ccccc2cc1OCc1ccc(F)cc1`: the TR-FRET ratio was 1730 (inactive). For `Cc1nc(-c2ccccc2)sc1C(=O)/C=C/c1ccccc1` the value was 1450 (inactive); for `Cc1cc(N2C(=O)C(=O)/C(=C(/O)c3ccc(Cl)cc3)C2c2cccc(Br)c2)no1` (stereo not drawn), 1980 (active).
